# Experimental data from PubChem BioAssay AID1053119 (Broad Institute, 2014).
# Results with a measured potency or affinity are listed apart. Records with an inconclusive call do not appear. Calls of active or inactive are those of the source.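 The calls were made as follows: active = signal loss from cell killing with fitted potency at or below twice the top valid dose; inconclusive = flat drop of 30 to 70%, or unreliable curve fit; inactive = opposite direction, flat within 30%, or weaker potency.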
# Assay: A549 cell cytotoxicity, dose response, cytotoxicity control, cherry-picks, 26 µM top dose (AID 1053119);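 also: 0% = neutral control wells and -100% = 10 µM mitoxantrone wells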
# Conditions: A549 viability, CellTiter-Glo ATP luminescence, 72 h; series mostly up to 26 µM; activity change, negative = cytotoxicity: at the top concentration
row,Compound,"activity change, negative = cytotoxicity"
1,C[C@@H]1CN([C@@H](C)CO)C(=O)c2cc(-c3ccccc3)cnc2O[C@@H]1CN(C)C(=O)c1cccc(F)c1,-10.3% (inactive)
2,C[C@H](O)C#Cc1ccc2c(c1)O[C@@H](CN(C)C)[C@H](C)CN([C@H](C)CO)S2(=O)=O,11.8% (inactive)
3,COc1ccc(-c2oc3ncnc(NCCCN4CCOCC4)c3c2-c2ccc(OC)cc2)cc1,-31% (inactive)
4,c1ccc2[nH]c(SCc3cn4cccnc4n3)nc2c1,9.45% (inactive)
5,S=C(NCC1CCCO1)Nc1ccc(Cl)cc1Cl (configuration not stated),-10.4% (inactive)
6,CN(C)C(=O)c1ccc(-c2ccc3c(c2)[C@@H]2[C@@H](CCN2C(=O)c2ccc(F)cc2)[C@H](CO)N3C)cc1,-11.7% (inactive)
7,O=C(Nc1ccccc1F)N1C[C@H]2[C@@H](c3ccccc31)[C@H](CO)N2C(=O)C1CC1,1.68% (inactive)
8,C[C@@H]1CN([C@@H](C)CO)C(=O)c2cc(NC(=O)C3CCCCC3)ccc2O[C@@H]1CN(C)Cc1ccc(-c2ccccc2)cc1,-4.93% (inactive)
9,O=C(c1cccnc1)N1C[C@H]2[C@@H](c3ccccc31)[C@H](CO)N2CC1CCCC1,-2.73% [at 23.5 µM] (inactive)
10,O=S(=O)(c1cccc(F)c1)N1CC[C@H]2[C@H](CO)Nc3ccc(-c4cccc(F)c4)cc3[C@H]21,-1.9% (inactive)
11,CO[C@@H]1CN(C)C(=O)c2cc(NC(=O)Nc3ccc(Cl)c(Cl)c3)ccc2OC[C@H](C)NC[C@@H]1C,-4.37% (inactive)
12,COC(=O)C[C@H]1CC[C@H]2[C@H](COc3ccc(NC(=O)Cc4cccs4)cc3C(=O)N2C)O1,-7.75% (inactive)
13,CC(C)NC(=O)N(C)C[C@H]1Oc2ccc(NC(=O)CCN3CCOCC3)cc2C(=O)N([C@H](C)CO)C[C@@H]1C,3.85% (inactive)
14,O=C(CSc1nc2ncc(Cl)cc2[nH]1)c1c[nH]c2ccccc12,3.79% (inactive)
15,CC(C)Cc1nnc(NC(=O)CSc2nc(N)cc(=O)[nH]2)s1,-9.89% (inactive)
16,COCC(=O)Nc1ccc2c(c1)C(=O)N(C)[C@@H]1CC[C@H](CC(=O)NCc3ccccc3Cl)O[C@H]1CO2,1.18% (inactive)
17,COc1ccccc1CNc1nc(NCc2cnc(C)cn2)c2sccc2n1,0.101% (inactive)
18,Cc1c(NC(=O)c2ccc3nsnc3c2)cccc1[N+](=O)[O-],-0.314% (inactive)
19,C[C@@H]1CN([C@@H](C)CO)C(=O)c2cc(-c3ccccc3)cnc2O[C@H]1CN(C)C(=O)c1cccc(F)c1,-3.62% (inactive)

row,Compound,"activity change, negative = cytotoxicity"
1,CCN(Cc1ccncc1)C(=O)c1ccc2c(c1)S(=O)(=O)c1ccccc1C2=O,-3.23% (inactive)
2,CN1c2ccc(-c3ccccc3)cc2[C@H]2[C@H](CCN2C(=O)CN2CCOCC2)[C@@H]1CO,23.2% (inactive)
3,C[C@H]1CN([C@@H](C)CO)C(=O)c2cc(-c3ccccc3)cnc2O[C@H]1CN(C)Cc1ccccc1,-3.41% (inactive)
4,C[C@H]1CN([C@@H](C)CO)C(=O)c2cc(-c3ccccc3)cnc2O[C@H]1CN(C)C(=O)c1cccc(F)c1,-9.13% (inactive)
5,COCC(C)n1c(SCc2nc(N)nc(Nc3ccccc3C)n2)nc2ccccc2c1=O (configuration not stated),16.3% (inactive)
6,Cc1cc(C)n2ncc(C(=O)NCc3ccc(Cl)cc3)c2n1,-3.99% (inactive)
7,COc1cccc(-c2ccc3c(c2)[C@H]2[C@H](CCN2S(=O)(=O)c2cccc(OC)c2)[C@@H](CO)N3)c1,-4.15% (inactive)
8,COCC(=O)Nc1ccc2c(c1)C(=O)N(C)[C@@H]1CC[C@@H](CC(=O)NCc3ccccc3Cl)O[C@H]1CO2,1.05% [at 23.5 µM] (inactive)
9,COc1cccc(-c2ccc3c(c2)[C@@H]2[C@@H](CCN2S(=O)(=O)c2cccc(OC)c2)[C@H](CO)N3)c1,-8.83% (inactive)
10,CCCc1cc(C(=O)OC)c(NC(=O)CCC(=O)O)s1,-7.87% (inactive)
11,CN(C)C(=O)c1ccc(-c2ccc3c(c2)[C@@H]2[C@@H](CCN2C(=O)c2ccc(F)cc2)[C@@H](CO)N3C)cc1,-30.3% (inactive)
12,Cc1ccc(N(CC(=O)NCc2ccco2)S(=O)(=O)c2ccccc2)cc1,-5.49% (inactive)
13,C[C@@H]1CN([C@@H](C)CO)C(=O)c2cc(-c3ccccc3)cnc2O[C@@H]1CN(C)Cc1ccccc1,-4.5% (inactive)
14,CO[C@H]1CN(C)C(=O)c2cc(NC(=O)Nc3cc(Cl)cc(Cl)c3)ccc2OC[C@H](C)NC[C@@H]1C,8.32% (inactive)
15,COCC(=O)Nc1ccc2c(c1)C(=O)N(C)[C@H]1CC[C@H](CC(=O)NCc3ccccc3Cl)O[C@@H]1CO2,-12% [at 23.5 µM] (inactive)
16,Cc1ccc(S(=O)(=O)N2CC3(C)CN(S(=O)(=O)c4ccc(C)cc4)CC(C)(C2)C3=O)cc1,-4.34% (inactive)
17,COc1ccc([N+](=O)[O-])cc1NS(=O)(=O)c1ccc(C(=O)N2CCCC2)cc1,-5.09% (inactive)
18,COC(=O)c1cn(CC(=O)NCc2ccco2)c2ccccc12,0.072% (inactive)
